The record followed here is PubChem BioAssay (NCI).

The structures appear in SMILES notation. The panel holds about 83,000 compounds, 20% with a hit somewhere; the sample as a whole holds those more often.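 96-well plates, one dose, 48 hours. Percent growth reported; active if below 10.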 Values without a mark were called inactive. Activity calls are given as the source filed them.

The test system of this experiment is COLO 205 colon. Nature of the experiment: NCI-60 one-dose screen, 48 h (100 = growth as untreated, 0 = no growth, -100 = all killed). Conditions: 10 µM unless noted. On the procedure:
Cells are grown in 96 well plates and exposed to the test compound for 48 hours. Compounds are tested at a single concentration, which is 10^-5 M for most compounds. The reported endpoint is percent growth (GI% or GIPRCNT), where numbers from 0 - 100% represent growth inhibition, and numbers from -100% - 0 represent cell death. For example, a value of 40 represents 60% growth inhibition. A value of 0 means no net growth occurred over the course of the experiment. A value of -40 indicates 40% of cells at the beginning of the experiment died by the end of the experiment. A value of -100 means all cells are dead at the end of the experiment.
NCI-60 Human Tumor Cell Lines Screen was performed using the standard one-dose NCI protocol, which is described in more detail at https://dtp.cancer.gov/discovery_development/nci-60/default.htm.
Compounds with GIPRCNT values below 10 were considered active. Activity score was based on GIPRCNT using the following formula: […]
Score is 0 for GIPRCNT values of 100 or above, 50 for GIPRCNT values of 0, and 100 for GIPRCNT values of -100.
For `C#CC[C@@H]1C[C@]2(C)[C@H]3CC=C4[C@H]5[C@@H](C)[C@H](C)CC[C@]5(C(=O)NCCCCCCCCN)CC[C@@]4(C)[C@]3(C)CC[C@H]2C(C)(C)[C@H]1OC(C)=O`, the growth is -23.4% (active). For the compound `CC(OC(=O)Nc1cccc(Cl)c1)C(=O)O` (stereo not given), the growth is 113%. With `Clc1ccc(Nc2ncnc3c2sc2ncccc23)cc1`, the growth was 30.2%. With `C=CCn1c(SCC(=O)Nc2ccc(C(=O)/C=C/c3ccc(Cl)cc3)cc2)nnc1-c1ccc(Cl)cc1`, the growth was 98.3%. `COCCCNCC(=O)Nc1c(C)cccc1C`: the growth is 109%.

`COC(=O)c1cc2oc(/C=N/NC(=O)c3cc4oc(-c5cccc(C(F)(F)F)c5)cc4[nH]3)cc2n1Cc1ccccc1`: the growth is 118%. For the compound `Oc1ccc(CCCCCCc2ccc(O)cc2)cc1`, the growth was 103%. Consider `C=C(C)[C@@H]1CC[C@]2(C)[C@H](CC=C3[C@@H]4C[C@](C)(C(=O)N5CCN(C)CC5)CC[C@]4(C)CC[C@]32C)[C@@]1(C)CCC#N`, for which the growth was 45.2%.

On to `C#CC[C@@H]1C[C@]2(C)[C@H]3CC=C4[C@H]5[C@@H](C)[C@H](C)CC[C@]5(C(=O)NCCCN5CCN(CCCN)CC5)CC[C@@]4(C)[C@]3(C)CC[C@H]2C(C)(C)[C@H]1OC(C)=O`, for which the growth was -69.9% (active). For `COc1cc2c(cc1I)-c1c(cc(OC)c(OC)c1OC)CC[C@@H]2NC(C)=O` the value was -52.8% (active). Under `CC(=O)c1cccc(Nc2ncnc3ccc(NC(=O)c4ccco4)cc23)c1` stands 98.5%; under `Cc1cc(C#Cc2ccccc2)ccc1-n1c(/C=C/c2ccc(F)cc2)nc2ccccc2c1=O`, 53.3%; under `Cc1nc([C@H]2CC[C@H]3[C@@H]4CCC5=CC(=O)CC[C@]5(C)[C@H]4CC[C@]23C)cs1`, 97.5%.

As for `COc1ccc(/C=C2\N=C(c3cccnc3)N(c3ccccc3)NC2=O)cc1`, the growth is 113%.

With `COc1cc2c(cc1OC)C(=O)C(Br)CC2` (stereo not given), the growth was 24.6%. As to `Clc1cn2cc(-c3ccc(Cl)c(Cl)c3Cl)nc2s1`, the growth is 106%. Under `COc1cccc(NC(=O)c2c(-c3ccccc3)c(-c3ccccc3)n[nH]c2=O)c1` stands 110%.

For the compound `O=C(C(Br)C(Br)c1ccccc1)C(Br)C(Br)c1ccccc1` (stereo not given), the growth is -47.8% (active). On to `COc1ccc(NC(=O)/C=C/c2ccc(Cl)c(Cl)c2)cn1`, for which the growth was 101%. As for `COc1cccc2nc(Nc3cccc(NC(=O)c4ccc(N5CCN(C)CC5)c(C(F)(F)F)c4)c3)ccc12`, the growth was -59.2% (active). Consider `CC1=NN(c2cccc(S(N)(=O)=O)c2)C(=O)C1`, for which the growth was 108%. Turning to `CC1=NC(c2ccc(Cl)cc2)C2=C(N1)/C(=C/c1ccc(Cl)cc1)CCC2` (stereo not given), the growth was 99%. `C#CC[C@@H]1C[C@]2(C)[C@H]3CC[C@@H]4[C@H]5C(C(=C)C)CC[C@]5(C(=O)NCCCN5CCN(CCCN)CC5)CC[C@@]4(C)[C@]3(C)CC[C@H]2C(C)(C)[C@H]1OC(C)=O` (stereo not given in full): the growth is -68.3% (active). For `COc1ccc(-c2nn(-c3cccc(Cl)c3)cc2/C=C2\C(=N)N(c3ccccc3)N=C2N)cc1` the value was -22.8% (active); for `CC[C@H](Nc1nc(N)nc(C2CC2)c1C#N)c1nc2cccc(NCc3ccc(C(=O)NO)cc3)c2c(=O)n1-c1ccccc1`, -17.8% (active). Turning to `COc1ccc2c(c1)CCCC21C(=O)Nc2ccccc21` (stereo not given), the growth was 108%. On to `C#CC[C@@H]1C[C@]2(C)[C@H]3CC[C@@H]4[C@H]5C(C(=C)C)CC[C@]5(C(=O)NCCN(CCN)CCN)CC[C@@]4(C)[C@]3(C)CC[C@H]2C(C)(C)[C@H]1OC(C)=O` (stereo not given in full), for which the growth was 69.3%.

Turning to `Cc1cc(C)c2c(n1)sc1c(Nc3ccc(O)cc3)ncnc12`, the growth was 33%. Under `CCN(CC)CCCCCCCNc1cc(OC)cc2c(C)ccnc12` stands 72.9%; under `CCCCCCCCCCCCCC[N+](C)(C)CCCCCCCCCCCCCC`, 66%; under `CCCNC(=S)N/N=C(\C)c1ccccn1`, 20.8%. Regarding `Fc1ccc(-c2ccnc3nc(-c4ccncc4)nn23)cc1`, the growth was 108%. Under `c1ccc2c(c1)cnc1ccccc12` stands 129%. Turning to `CCOC(=O)c1ccccc1SC(C[N+](=O)[O-])c1ccccc1` (stereo not given), the growth is 102%. As for `COc1cc(C2C=C(C)N=C3SC=NN32)cc(OC)c1OC` (stereo not given), the growth was 115%. For `C=CCn1c(SCC(=O)Nc2ccc(/C(C)=N\O)cc2)nnc1-c1cc(-c2ccccc2)nc2ccccc12` the value was 64.2%; for `C/C(=N\OC(=O)Nc1ccccc1)c1ccccc1`, 114%.

`O=c1[nH]c2cc(Cl)c(Cl)cc2o1`: the growth is 123%.

Take `Cc1[nH]nc2ccc3nc(-c4ccc5[nH]ncc5c4)c4c(c3c12)CCCC4`: the growth is 8.58% (active). Consider `Cc1c(O)c(=O)n(-c2ccccc2)n1C`, for which the growth was 111%.
